Results taken from PubChem BioAssay AID1159580 (chemical genetic matrix, 2015).
Where “and” joins values, the source holds several entries; their conditions need not be identical. Equal values may be shown once. Screen size: about 5,500 compounds; about 2,000 (36%) were called active. Another 18% or so got no clear call; they are omitted. Rule as the data show it: active = normalized growth mostly below about 0.91 (no sharp cut-off); inconclusive = no clear call, values can overlap the other calls; inactive = mostly above about 0.92. This is one part of the list.

Test: chemical genetic growth profiling, strain panel (AID 1159580);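 also: tested at 20 µM; growth read once vehicle control cultures reached saturation at 30 °C; 1 = growth at the plate median or of vehicle wells; lower values mean less growth of the strain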
Conditions: growth OD

Measured: normalized growth

O=C1CCCN1CC#CCN1CCCC1
inactive: S. cerevisiae deletion strains, locus YJR075W, strain HOC1, stronger effect = lower value 0.988 and 1 | S. cerevisiae deletion strains, locus YKL009W, strain mrt4, stronger effect = lower value 1.02 and 1.05 | S. cerevisiae deletion strains, locus YKL068W, stronger effect = lower value 1 | S. cerevisiae deletion strains, locus YKL085W, strain MDH1 (second series), stronger effect = lower value 1.02 | S. cerevisiae deletion strains, locus YKL085W, strain MDH1, stronger effect = lower value 1.02 | S. cerevisiae deletion strains, locus YKL160W, strain elf1, stronger effect = lower value 1.02 | S. cerevisiae deletion strains, locus YKL190W, strain CNB1, stronger effect = lower value 0.989 and 1.02 | S. cerevisiae deletion strains, locus YKR001C, strain vps1, stronger effect = lower value 1.01 and 1.02 | S. cerevisiae deletion strains, locus YKR026C, strain gcn3, stronger effect = lower value 1.02 | S. cerevisiae deletion strains, locus YKR091W, strain srl3, stronger effect = lower value 1.02 | S. cerevisiae deletion strains, locus YLL001W, strain dnm1, stronger effect = lower value 1.02 | S. cerevisiae deletion strains, locus YLL026W, stronger effect = lower value 1.01 | S. cerevisiae deletion strains, locus YLL041C, strain sdh2, stronger effect = lower value 1.02 | S. cerevisiae deletion strains, locus YLR027C, strain aat2, stronger effect = lower value 1.02 | S. cerevisiae deletion strains, locus YLR039C, strain RIC1, stronger effect = lower value 1.03 and 1.01 | S. cerevisiae deletion strains, locus YLR058C, strain SHM2, stronger effect = lower value 1.01 | S. cerevisiae deletion strains, locus YLR102C, strain apc9, stronger effect = lower value 1.01 and 1.02 | S. cerevisiae deletion strains, locus YLR113W, strain HOG1, stronger effect = lower value 1.04 | S. cerevisiae deletion strains, locus YLR221C, strain rsa3, stronger effect = lower value 1 | S. cerevisiae deletion strains, locus YLR258W, strain gsy2, stronger effect = lower value 1.02 | S. cerevisiae deletion strains, locus YLR262C, strain YPT6 (second series), stronger effect = lower value 1.03 | S. cerevisiae deletion strains, locus YLR262C, strain YPT6, stronger effect = lower value 1.05 and 1.02 | S. cerevisiae deletion strains, locus YLR268W, strain sec22, stronger effect = lower value 1.02 and 0.991 | S. cerevisiae deletion strains, locus YLR320W, strain mms22, stronger effect = lower value 1.02 | S. cerevisiae deletion strains, locus YLR330W, strain CHS5, stronger effect = lower value 1 and 1.01 | S. cerevisiae deletion strains, locus YLR342W, strain FKS1 (second series), stronger effect = lower value 1.02 and 1.06 | S. cerevisiae deletion strains, locus YLR342W, strain FKS1, stronger effect = lower value 1.02 | S. cerevisiae deletion strains, locus YLR357W, strain rsc2, stronger effect = lower value 1.05 | S. cerevisiae deletion strains, locus YLR370C, strain arc18, stronger effect = lower value 1.02 | S. cerevisiae deletion strains, locus YLR371W, strain rom2, stronger effect = lower value 0.994 and 1.03 | S. cerevisiae deletion strains, locus YLR384C, strain iki3, stronger effect = lower value 1.03 | S. cerevisiae deletion strains, locus YLR418C, strain cdc73, stronger effect = lower value 1.05 and 0.979 | S. cerevisiae deletion strains, locus YML016C, strain PPZ1, stronger effect = lower value 1.01 | S. cerevisiae deletion strains, locus YML032C, strain rad52, stronger effect = lower value 1.01 and 1.04 | S. cerevisiae deletion strains, locus YML120C, strain ndi1, stronger effect = lower value 1.03 | S. cerevisiae deletion strains, locus YML124C, strain tub3, stronger effect = lower value 1 | S. cerevisiae deletion strains, locus YMR058W, strain fet3, stronger effect = lower value 1.03 | S. cerevisiae deletion strains, locus YMR078C, strain ctf18, stronger effect = lower value 1.03 and 1.02 | S. cerevisiae deletion strains, locus YMR125W, strain sto1, stronger effect = lower value 1.04 | S. cerevisiae deletion strains, locus YMR129W, stronger effect = lower value 1.03 | S. cerevisiae deletion strains, locus YMR205C, strain PFK2, stronger effect = lower value 1.02 | S. cerevisiae deletion strains, locus YMR223W, strain ubp8, stronger effect = lower value 1.02 and 1.03 | S. cerevisiae deletion strains, locus YMR231W, strain pep5, stronger effect = lower value 1.03 | S. cerevisiae deletion strains, locus YMR263W, strain SAP30, stronger effect = lower value 1.01 | S. cerevisiae deletion strains, locus YMR307W, strain GAS1, stronger effect = lower value 1 and 0.983 | S. cerevisiae deletion strains, locus YNL067W, strain RPL9B, stronger effect = lower value 0.998 and 1.01 | S. cerevisiae deletion strains, locus YNL071W, strain lat1, stronger effect = lower value 1.02 | S. cerevisiae deletion strains, locus YNL128W, strain TEP1, stronger effect = lower value 1.01 | S. cerevisiae deletion strains, locus YNL153C, strain GIM3, stronger effect = lower value 1.03 and 0.992 | S. cerevisiae deletion strains, locus YNL175C, strain NOP13, stronger effect = lower value 0.992 | S. cerevisiae deletion strains, locus YNL183C, strain NPR1, stronger effect = lower value 0.999 | S. cerevisiae deletion strains, locus YNL197C, strain WHI3, stronger effect = lower value 0.986 | S. cerevisiae deletion strains, locus YNL209W, strain ssb2, stronger effect = lower value 1.02 | S. cerevisiae deletion strains, locus YNL224C, strain SQS1, stronger effect = lower value 1.01 | S. cerevisiae deletion strains, locus YNL233W, strain BNI4, stronger effect = lower value 0.993 and 0.996 | S. cerevisiae deletion strains, locus YNL248C, strain rpa49, stronger effect = lower value 1.03 | S. cerevisiae deletion strains, locus YNL250W, strain rad50, stronger effect = lower value 1.02 and 1.01 | S. cerevisiae deletion strains, locus YNL271C, strain bni1, stronger effect = lower value 1.01 and 1.03 | S. cerevisiae deletion strains, locus YNL298W, strain CLA4, stronger effect = lower value 1.03 | S. cerevisiae deletion strains, locus YNL307C, strain MCK1, stronger effect = lower value 1.02 and 1.03 | S. cerevisiae deletion strains, locus YNL322C, strain KRE1 (second series), stronger effect = lower value 1.02 | S. cerevisiae deletion strains, locus YNL322C, strain KRE1, stronger effect = lower value 1 and 1.01 | S. cerevisiae deletion strains, locus YNR049C, strain mso1, stronger effect = lower value 1.02 | S. cerevisiae deletion strains, locus YNR052C, strain pop2, stronger effect = lower value 1.01 and 1.04 | S. cerevisiae deletion strains, locus YOL006C, strain TOP1, stronger effect = lower value 1.03 and 1.04 | S. cerevisiae deletion strains, locus YOL012C, strain htz1 0.71 and 1.25 | S. cerevisiae deletion strains, locus YOL147C, strain pex11, stronger effect = lower value 1.01 | S. cerevisiae deletion strains, locus YOR001W, strain rrp6, stronger effect = lower value 1.04 | S. cerevisiae deletion strains, locus YOR061W, strain CKA2, stronger effect = lower value 1.01 | S. cerevisiae deletion strains, locus YOR069W, strain VPS5, stronger effect = lower value 1 and 1.01 | S. cerevisiae deletion strains, locus YOR070C, strain gyp1, stronger effect = lower value 1.02 | S. cerevisiae deletion strains, locus YOR080W, strain dia2, stronger effect = lower value 1.03 | S. cerevisiae deletion strains, locus YOR083W, strain WHI5 (second series), stronger effect = lower value 1.02 | S. cerevisiae deletion strains, locus YOR083W, strain WHI5, stronger effect = lower value 1.02 | S. cerevisiae deletion strains, locus YOR106W, strain vam3, stronger effect = lower value 1.05 | S. cerevisiae deletion strains, locus YOR136W, strain idh2, stronger effect = lower value 1.01 and 1.02 | S. cerevisiae deletion strains, locus YOR144C, strain elg1, stronger effect = lower value 1 and 1.01 | S. cerevisiae deletion strains, locus YOR184W, strain ser1, stronger effect = lower value 1.04 and 1.05 | S. cerevisiae deletion strains, locus YOR231W, strain MKK1, stronger effect = lower value 1.06 | S. cerevisiae deletion strains, locus YOR265W, strain rbl2, stronger effect = lower value 1.02 | S. cerevisiae deletion strains, locus YOR270C, strain vph1, stronger effect = lower value 1.08 | S. cerevisiae deletion strains, locus YOR290C, strain snf2, stronger effect = lower value 1.02 | S. cerevisiae deletion strains, locus YOR316C, strain cot1, stronger effect = lower value 1.01 | S. cerevisiae deletion strains, locus YPL051W, strain arl3, stronger effect = lower value 1.02 | S. cerevisiae deletion strains, locus YPL055C, strain LGE1, stronger effect = lower value 0.986 and 1.01 | S. cerevisiae deletion strains, locus YPL078C, strain atp4, stronger effect = lower value 1.04 | S. cerevisiae deletion strains, locus YPL106C, strain sse1, stronger effect = lower value 1.02 | S. cerevisiae deletion strains, locus YPL240C, strain hsp82, stronger effect = lower value 1.03 | S. cerevisiae deletion strains, locus YPL241C, strain CIN2, stronger effect = lower value 1 and 1.01 | S. cerevisiae deletion strains, locus YPL256C, strain CLN2, stronger effect = lower value 1.02 | S. cerevisiae deletion strains, locus YPR119W, strain clb2, stronger effect = lower value 1.01 | S. cerevisiae deletion strains, locus YPR141C, strain kar3, stronger effect = lower value 1.01 | S. cerevisiae deletion strains, locus YPR163C, strain tif3, stronger effect = lower value 1.02 and 1 | S. cerevisiae deletion strains, locus YPR167C, strain met16, stronger effect = lower value 1.02 and 1.03 | S. cerevisiae deletion strains, strain wtn01, stronger effect = lower value 1.03 and 1.02 | S. cerevisiae strains, strain wild type, stronger effect = lower value 1 and 1.01
